From PubChem BioAssay
G9a block – G9a (human) methyltransferase inhibition; AID 504332; Q96KQ7; actives 8.8% (n = 350,000); G9a H3K9 monomethylation, AlphaScreen, 2 h; Potency, µM (series often up to 102 µM), inactives show top-dose activity, negative = inhibition, actives largely listed as inhibitors; also: potency is read from the fitted curve at half-maximal effect; % is scaled to controls: 0 for no effect and ±100 for the full control effect; nearly all actives have a fitted effect of over 75% in size
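Enzyme 20 nM + cpd, 15 min RT; add b-H3K9 pep 500 nM / SAM 20 uM; 2 h RT; anti-H3K9me1 Ab 0.5 ug/mL + SA donor / anti-rabbit acceptor beads 20 ug/mL each, 10 min; AlphaScreen read.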
HP1b chromo inh – blocks HP1-beta chromodomain binding to methylated histone tails; AlphaScreen HP1-beta / biotin-H3K9me3 peptide binding; Potency, µM (top dose mostly 114 µM), for the others: top-dose activity change, negative = inhibition, most hits filed as inhibitors; actives 0.56% (n = 390,000); also: potency is read from the fitted curve at half-maximal effect; nearly all actives have a fitted effect of over 70% in size
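AlphaScreen: HP1-beta (50 nM) preformed 30 min with biotin-H3(1-18)K9me3 peptide (50 nM) in PBS pH 7.4, 0.01% Tween-20. Compound added for 30 min at RT, then streptavidin donor/nickel chelate acceptor beads (10 ug/mL) for 30 min.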
BAZ2B inh – blocks human BAZ2B | AlphaScreen BAZ2B-H3K14Ac peptide displacement | actives 4.4% (n = 360,000) | Potency, µM (doses to about 114 µM), inactives show top-dose activity change, negative = inhibition, hits mostly inhibitors | Q9UIF8 | AID 504333; also: potency is read from the fitted curve at half-maximal effect; % is scaled to controls: 0 for no effect and ±100 for the full control effect; nearly all actives have a fitted effect of over 60% in size
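Inhibition is scored as reduced AlphaScreen emission. The BAZ2B/b-H3(5-23)K14Ac complex (50 nM each) in PBS pH 7.4, 0.01% Tween-20 meets compound (up to 110 uM) for 30 min at RT before bead addition.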
Six1-Eya2 blk – Six1/Eya2 interaction inhibition | actives 0.56% (n = 360,000) | activity change, % (no concentration beside the values) | AID 651725 | AlphaScreen GST-Six1/His-Eya2 binding, biochemical; active compounds read low; in the data active = activity change below about -65%; inconclusive = mostly about -30% to -63%; also: % is scaled to controls: 0 for no effect and ±100 for the full control effect
Target sequence (O00167 whole entry, looked up): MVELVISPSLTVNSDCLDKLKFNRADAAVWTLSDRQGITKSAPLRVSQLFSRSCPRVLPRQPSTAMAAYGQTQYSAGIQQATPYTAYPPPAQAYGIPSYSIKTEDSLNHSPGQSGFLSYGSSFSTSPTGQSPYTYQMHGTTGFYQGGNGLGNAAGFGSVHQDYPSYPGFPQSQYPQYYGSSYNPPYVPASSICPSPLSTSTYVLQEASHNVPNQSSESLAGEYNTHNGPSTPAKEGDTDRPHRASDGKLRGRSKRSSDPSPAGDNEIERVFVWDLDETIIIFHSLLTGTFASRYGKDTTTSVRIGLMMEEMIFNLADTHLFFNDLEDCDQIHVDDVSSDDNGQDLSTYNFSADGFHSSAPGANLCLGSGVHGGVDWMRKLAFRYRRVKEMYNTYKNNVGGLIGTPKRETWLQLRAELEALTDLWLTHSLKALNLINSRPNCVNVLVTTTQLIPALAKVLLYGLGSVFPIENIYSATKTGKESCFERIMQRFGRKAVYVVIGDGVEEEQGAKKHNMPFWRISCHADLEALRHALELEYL
Target sequence (Q15475 whole entry, looked up): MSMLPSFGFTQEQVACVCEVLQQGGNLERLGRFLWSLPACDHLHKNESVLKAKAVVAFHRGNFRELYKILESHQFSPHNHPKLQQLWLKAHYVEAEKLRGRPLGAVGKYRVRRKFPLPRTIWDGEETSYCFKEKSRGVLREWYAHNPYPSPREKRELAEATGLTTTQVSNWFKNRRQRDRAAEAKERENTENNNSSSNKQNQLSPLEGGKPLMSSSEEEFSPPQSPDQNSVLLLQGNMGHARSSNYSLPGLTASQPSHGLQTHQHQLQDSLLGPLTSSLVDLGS
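GST-Six1 + His-Eya2 (5X stock: 250/500 nM); Tris pH 8.0, 300 mM NaCl, 0.05% BSA, 0.02% Tween 20; GSH donor/Ni acceptor beads; 1 h 37 °C dark; AlphaScreen readout.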
CtBP-E1A inh – CtBP/E1A binding inhibition; AlphaScreen GST-E1A/His-CtBP binding, 1536-well; active compounds read low; activity change, % (concentration not given with the values); actives 0.49% (n = 340,000); in the data active = activity change below about -65%; inconclusive = mostly about -30% to -63%; also: % is scaled to controls: 0 for no effect and ±100 for the full control effect
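Homogeneous bead-based format: GST-tagged E1A captured on glutathione donor beads, His-tagged CtBP on nickel acceptor beads; compounds precede bead addition by 2 h at 37 °C.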
JMJD2A Tudor inh – inhibitors of human JMJD2A Tudor domain | AlphaScreen JMJD2A-Tudor / H3K4me3 peptide binding | Potency, µM (doses to about 114 µM), without a hit: at the highest dose activity change, negative = inhibition, most hits filed as inhibitors | actives 4.4% (n = 390,000) | AID 504339; also: potency is read from the fitted curve at half-maximal effect; % is scaled to controls: 0 for no effect and ±100 for the full control effect; nearly all actives have a fitted effect of over 50% in size
An asterisk follows results filed as active; ? = inconclusive; nt = no result shown; ! = not active in a repeat; [ ] = remark or other dose. Sampled rows, rich in hits. Any-hit rate of the full collection: about 10%. Unless noted, calls follow the shape of the dose curve; as a rule, active = well fitted inhibition curve with a large enough effect; inconclusive = small, poorly fitted or top-dose-only effect; inactive = no such curve, though single readings can be large or run the other way.

SMILES	G9a block	HP1b chromo inh	BAZ2B inh	Six1-Eya2 blk	CtBP-E1A inh	JMJD2A Tudor inh
O=S(=O)(c1ccccc1)c1ccc(NCc2ccco2)cc1	-13%[59 µM]	13%	-7%	1	16	?
CCNc1ncc2nc(-c3ccc(Cl)cc3)c(=O)n(C[C@H]3CCCO3)c2n1	9%[0.501 µM]	nt	nt	nt	nt	nt
CC(=O)/C(=N/Nc1cccc(C)c1)N1CCOCC1	0.63µM*	6%	?	0	2	89µM*
COc1ccc(C(NC(=O)CN2C(=O)NC3(CCc4ccccc43)C2=O)c2ccc(OC)cc2)cc1 (centres undefined)	50µM*	0%	1%	-1	-1	-28%
CCCCC/C=C\C/C=C\CCCCCCCC(=O)O	31%[59 µM]	nt	nt	nt	nt	nt
N#Cc1c(NC(=O)c2ccccc2)sc2c1CCC2	?	33%	-2%	6	-1	2%
COc1ccc(N2CCN(CCCNC(=O)CN3CCN(Cc4ccccc4C)C3=O)CC2)cc1	?	?	32µM*	-22	-25	?
O=C(O)c1cccc(NC(=O)C2C3C=CC(C3)C2C(=O)O)c1 (centres undefined)	50µM*	34%	2%	-3	7	-26%
O=C1NNC(c2ccccc2)=N/C1=C\c1ccco1	nt	-12%	71µM*	-14	-8	?
O=C(Nc1cccc2ccccc12)c1csc([C@@H]2O[C@H](CO)[C@H](O)[C@H](O)[C@H]2O)n1	nt	nt	nt	-3	-5	nt
Cc1ccc(C)c(N2C(=N)S/C(=C\c3ccc(-c4ccccc4C(=O)O)o3)C2=O)c1	2.2µM*	-38%	20µM*	-72*	?	32µM*
CCOC(=O)c1c(Cc2ccccc2)c[nH]c1C	56µM*	-13%	-15%	-14	nt	-10%
CCC(C)(C)n1nnnc1C(c1ccc(O)c(OC)c1)N1CCN(c2nc3ccccc3s2)CC1 (centres undefined)	2.5µM*	-28%	-36%	-8	-2	-32%
Cc1ccc(NC(=S)N=Nc2c(O)[nH]c3ccccc23)cc1	35%	10%	nt	-10	-15	-22%
CCOc1ccc2c(c1)-c1c(ssc1=S)C(C)(C)N2C	4µM*	2µM*	10µM*	?	-71*	11µM*
CN(C)c1ccc(C=Cc2ccnc3c(O)cccc23)cc1	nt	nt	nt	-13	-29	nt
CCCCC(=O)NNC(=S)NC(=O)c1cccc([N+](=O)[O-])c1	nt	?	?	-2	2	22µM*
CC1(C)CC(=O)C(=Cc2cn(CCC#N)nc2-c2ccc(Cl)cc2)C(=O)C1	?	76%	-7%	19	14	-9%
CCCNC(=O)C1(C)CCN1C(=O)c1ccc(C(C)(C)C)cc1 (centres undefined)	nt	nt	nt	4	8	nt
O=C(CSc1nc2ccccc2c(=O)n1Cc1ccc(Cl)cc1)NCc1cccs1	7%[59 µM]	18%	-2%	-2	nt	-11%
C(=N\N1CCN(Cc2cccc3ccccc23)CC1)/c1cccs1	50µM*	?	13µM*	?	-19	40µM*
CCCCn1c(-c2cc(Cl)ccc2OC)n[nH]c1=S	2µM*	-15%	-5%	-1	-2	13µM*
CC(C)CN(C(=O)CSc1nc2ccccc2[nH]1)c1c(N)n(Cc2ccccc2)c(=O)[nH]c1=O	nt	nt	nt	5	-20	nt
COc1ccc(C2NC(=O)NC3=C2CCc2ccccc23)cc1 (centres undefined)	?	-1%	-4%	-10	-4	-6%
Cc1ccc(C(=O)CC2(O)C(=O)N(C)c3ccccc32)o1 (centres undefined)	50µM*	41%	0%	4	5	-21%
SMILES	G9a block	HP1b chromo inh	BAZ2B inh	Six1-Eya2 blk	CtBP-E1A inh	JMJD2A Tudor inh
[O-]/C(=C(\C(=S)Nc1ccccc1F)[n+]1ccccc1)c1ccc(-c2ccccc2)cc1	32µM*	4%	-27%	2	-2	-30%
COc1ccc(CC(=O)NNC(=O)c2cccs2)cc1OC	2%	16%	-6%	5	6	32µM*
O=C(/C=C/c1ccccc1Cl)NC1CCCCC1	60%	16%	-3%	11	nt	2%
Cc1sc2ncnc(N3CCN(Cc4ccccc4)CC3)c2c1-c1ccccc1	-18%	?	32µM*	0	0	?
CCOC(=O)c1cccc(NC(=O)Cn2ncc3c(=O)oc4ccccc4c32)c1	-12%[59 µM]	23%	nt	nt	nt	-14%
CN(C)C(/C=C/Nc1ccc([N+](=O)[O-])cc1)=C(C#N)C#N	7%	14%	-1%	-10	-1	-8%
NC(=O)C1CCN(C(=O)CC(c2ccccc2)c2ccccc2)CC1	nt	14%	6%	0	-3	-18%
Cc1ccc(N2CC(NC(=O)Cc3ccc(F)cc3)CC2=O)cc1C (centres undefined)	5%[59 µM]	-6%	2%	nt	nt	-15%
CCN(CC)C(=O)c1sc2c(c1C)c(=O)n(CCc1ccccc1)c(=O)n2Cc1ccc(F)cc1Cl	-4%[59 µM]	32%	-1%	nt	nt	-32%
C=CCc1cccc2cc(C(=O)Nc3ccccc3C(=O)O)c(=O)oc12	13µM*	4%	50µM*	-23	0	-35%
COc1ccc(C(F)(F)F)cc1NC(=O)C(OC(=O)CNC(=O)c1ccccc1)c1ccccc1 (centres undefined)	nt	nt	nt	nt	nt	-25%
CCCS(=O)(=O)c1ncc(Cl)c(C(=O)N2CCN(c3ccc(OC)cc3)CC2)n1	11µM*	36%	-3%	nt	nt	-16%
Cc1cc(O)c(C=Nc2ccc(Cl)cn2)c(=O)o1	-34%[12.7 µM]	7%	?	0	0	32µM*
CCc1n[nH]c(=S)n1/N=C/c1cc(OC)cc([N+](=O)[O-])c1O	7.9µM*	?	14%	-3	-13	5µM*
CNc1cc(C)nc(-n2nc(C)cc2C)n1	20%[59 µM]	37%	0%	1	0	-14%
O=C1ON=C(c2ccccc2)/C1=C/c1ccc(-c2ccccc2[N+](=O)[O-])o1	7.1µM*	50µM*	22µM*	5	11	28µM*
CCOc1ccc(N2C(=O)CC(Sc3nnnn3-c3ccccc3)C2=O)cc1 (centres undefined)	10µM*	52%	-23%	3	5	5%
COc1ccccc1C1C([N+](=O)[O-])=CC([N+](=O)[O-])=CN1C (centres undefined)	?	47%	6%	-4	3	8%
CCN(c1ccccc1)c1cc(C)nc2nc(C)nn12	-8%[59 µM]	28%	6%	5	10	-6%
Cn1cccc1/C=N/N1CCN(Cc2ccccc2)CC1	25µM*	?	50µM*	-19	nt	?
CC(=O)N1CCCC1c1nc2ccccc2n1Cc1ccccc1Cl (centres undefined)	-32%[59 µM]	6%	-17%	nt	nt	-13%
Cc1ccc(Cn2c(=N)n(CC(=O)c3ccc([N+](=O)[O-])cc3)c3ccccc32)cc1	50µM*	7%	-23%	-4	8	-30%
O=C(Nc1nc2c(s1)CCc1ccccc1-2)c1cccs1	?	51%	8%	11	-4	-7%
